Hits are enriched below; roughly 21% of the tested compounds scored in any of these assays.
CYP2C19 inh – inhibitors of human CYP2C19. P33261. CYP2C19 Supersomes, luciferin-H EGE luminescence, 30 min. inhibition, % at 5 µM. 96,000 tested, 21% active. AID 778;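 active means CYP2C19 inhibition above a set limit at 5 µM in the primary screen, cut at about 50% in these data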;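 further: plate controls were negative control wells for no effect and 2.5 mM tranylcypromine positive control for full effect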
Target sequence (P33261 whole entry, looked up): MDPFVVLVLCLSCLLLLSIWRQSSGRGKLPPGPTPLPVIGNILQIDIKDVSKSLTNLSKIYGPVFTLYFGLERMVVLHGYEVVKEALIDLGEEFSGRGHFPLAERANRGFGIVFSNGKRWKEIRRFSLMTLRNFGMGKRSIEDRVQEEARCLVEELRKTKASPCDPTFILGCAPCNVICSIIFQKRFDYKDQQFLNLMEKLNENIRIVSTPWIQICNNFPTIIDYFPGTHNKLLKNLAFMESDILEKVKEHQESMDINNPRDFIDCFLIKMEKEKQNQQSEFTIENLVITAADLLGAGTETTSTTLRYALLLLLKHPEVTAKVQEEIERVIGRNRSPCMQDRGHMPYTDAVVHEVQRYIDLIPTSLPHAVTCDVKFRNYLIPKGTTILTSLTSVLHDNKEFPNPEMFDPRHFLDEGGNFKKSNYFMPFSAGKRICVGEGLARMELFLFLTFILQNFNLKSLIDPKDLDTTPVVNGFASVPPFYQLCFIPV
CYP2C19 act – increases human CYP2C19 enzyme activity; P33261; recombinant CYP2C19, luciferin-H EGE luminescence; active compounds read high; 0 = fully inhibited enzyme, 1 = untreated enzyme; activation factor at 5 µM; 96,000 tested, under 10 active;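 active means activation factor of at least 2 at 5 µM in the primary screen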;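 further: 0 = wells with 2.5 mM tranylcypromine and 1 = vehicle-only wells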
MRP resist rev – compounds reversing MRP-mediated drug resistance; 85,000 tested, 0.04% active; H69AR cells + 2 uM doxorubicin, CellTiter-Glo, 72 h; AID 602; differential viability (reversal), % at 10 µM;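 active means viability drop by adding the cancer drug above about 55%, with treated viability meeting a 40% cutoff, limit read from the data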;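 further: viability without doxorubicin minus viability with 2 µM doxorubicin for each compound; larger differential means the compound sensitizes cells more to doxorubicin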
CYP2C9 inhib – human CYP2C9 inhibition; P11712; inhibition, % at 5 µM; AID 777; CYP2C9 Supersomes, luciferin-H conversion, luminescence; 96,000 tested, 20% active;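 active means blocking of liver enzyme CYP2C9 beyond about 50% at 5 µM, limit read from the data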
MRP1 act – activates MRP-1 | H69AR cells + doxorubicin, viability rescue, CellTiter-Glo | 140,000 tested, 0.61% active | viability increase, % at 10 µM;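 active means viability gain under doxorubicin at or above a set limit, the compound median plus 3 SD, cut at about 4.7% in these data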;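 further: MRP-1 overexpressing cells given doxorubicin 25 µM after compound pretreatment; 18-22 h compound pretreatment then 72 h with doxorubicin before readout; 0% = doxorubicin-only wells and 100% = vehicle-treated cells without doxorubicin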
CYP2C9 activ – increases human cytochrome P450 2C9 activity; P11712; recombinant CYP2C9, luciferin-H conversion, luminescence; active compounds read high; factor 1 = untreated enzyme, 0 = blocked; activation factor at 5 µM; 96,000 tested, 1.4% active;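 active means activation factor of 2 or more for CYP2C9 at a 5 µM dose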;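 further: 0 = sulfaphenazole-blocked wells and 1 = vehicle-only wells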
Starred values were filed as active, the others as inactive.

Screening O=S(=O)(c1ccccc1)N1CCC(n2nnc3cc(F)ccc32)CC1 returned CYP2C19 inh 46, CYP2C19 act 0.5, MRP resist rev -16, CYP2C9 inhib -21, MRP1 act -3 and CYP2C9 activ 1.2.
Cc1ccc(C2SCCN2C(=O)c2ccc([N+](=O)[O-])cc2)cc1 (stereo unspecified) was read as MRP1 act -2.
`CCn1ncc(Cl)c1C(=O)Nc1cc([N+](=O)[O-])ccc1OC` gave MRP1 act 0.
`COc1ccc(N2CCN(C(c3cccs3)C(C)NC(=O)c3ccco3)CC2)cc1` (stereo unspecified) gave MRP resist rev -13 and MRP1 act -2.
Cc1onc(-c2ccccc2Cl)c1C(=O)OCC(=O)c1ccc2c(c1)OCCO2 was read as CYP2C19 inh 55*, CYP2C19 act 0.4, MRP resist rev 5, CYP2C9 inhib 47, MRP1 act 1 and CYP2C9 activ 0.5.
For CCOC(=O)c1sc2nccc(N(C)C)c2c1N=CNOC the results were CYP2C19 inh 6, CYP2C19 act 0.9, MRP resist rev 4, CYP2C9 inhib 50*, MRP1 act -1 and CYP2C9 activ 0.5.
CC(=O)c1c(C)[nH]c(C(=O)COC(=O)CN(C)S(=O)(=O)c2ccc(Cl)cc2)c1C was read as CYP2C19 inh 25, CYP2C19 act 0.8, MRP resist rev -15, CYP2C9 inhib 22, MRP1 act 0 and CYP2C9 activ 0.8.
CCN1CCN(c2ncnc3c2sc2nc(N4CCOCC4)c4c(c23)CCC4)CC1 was read as CYP2C19 inh 73*, CYP2C19 act 0.3, CYP2C9 inhib 54* and CYP2C9 activ 0.5.
Screening Cc1c(C)n(C)c2ccc(C(=O)Nc3cccc4ccccc34)cc12 returned CYP2C19 inh 16, CYP2C19 act 0.8, CYP2C9 inhib -267, MRP1 act -3 and CYP2C9 activ 3.7*.
Screening COc1cccc(C2C=C(c3ccc(Br)s3)Nc3ncnn32)c1OC (stereo unspecified) returned CYP2C19 inh 98*, CYP2C19 act 0, MRP resist rev -35, CYP2C9 inhib 83*, MRP1 act -1 and CYP2C9 activ 0.2.
Screening O=CNC(Cc1ccccc1)C(=O)O (stereo unspecified) returned CYP2C19 inh 3, CYP2C19 act 1, MRP resist rev 9, CYP2C9 inhib -3, MRP1 act -1 and CYP2C9 activ 1.
For CCOC(=O)CSc1nc2ccccc2c(=O)n1CC1CCCC1 the results were MRP resist rev -8 and MRP1 act -2.
Screening CCN1C(=Nc2ccc(Cl)cc2)SC/C1=C\C(=O)OC returned CYP2C19 inh 16, CYP2C19 act 0.8, MRP resist rev 3, CYP2C9 inhib 9, MRP1 act 0 and CYP2C9 activ 0.9.
O=C(NCc1cccnc1)Nc1cccc(NC(=O)NCc2cccnc2)c1 was read as CYP2C19 inh 6, CYP2C19 act 0.9, MRP resist rev 2, CYP2C9 inhib 14, MRP1 act -1 and CYP2C9 activ 0.9.
For COc1ccc(CSC(=N)N)cc1[N+](=O)[O-] the results were CYP2C19 inh 51*, CYP2C19 act 0.5, MRP resist rev -1, CYP2C9 inhib 62*, MRP1 act 3 and CYP2C9 activ 0.4.
Screening COc1ccc(N2CCN(c3oc(COc4ccccc4)nc3C#N)CC2)cc1 returned MRP resist rev 19 and MRP1 act 2.
For Cc1cc(C)n2nc(CC(=O)NCc3ccc(F)cc3)nc2n1 the results were MRP1 act 1.
`CCN(CC)S(=O)(=O)c1ccc(C)c(NC(=O)COC(=O)CNC(=O)c2ccc(C(C)(C)C)cc2)c1` gave MRP1 act 1.
Screening COC(=O)c1cc(NC(=O)C2COc3ccccc3O2)cc(C(=O)OC)c1 (stereo unspecified) returned CYP2C19 inh 63*, CYP2C19 act 0.4, MRP resist rev 21, CYP2C9 inhib 73*, MRP1 act -3 and CYP2C9 activ 0.3.
Cc1ccc(-c2c(C(=O)NCc3ccc(F)cc3)oc(=O)c3ccccc23)cc1 was read as MRP1 act -2.
Screening Clc1ccc(OCCSCc2nc3ccccc3[nH]2)cc1 returned CYP2C19 inh 64*, CYP2C19 act 0.4, CYP2C9 inhib 57*, MRP1 act -1 and CYP2C9 activ 0.4.
Screening Cc1cccc(N2CCN(C(=O)c3cc(C)oc3C)CC2C)c1 (stereo unspecified) returned MRP1 act -3.
For CCOc1ccc(NC(=O)CN(C)c2ccc(S(=O)(=O)N(C(C)C)C(C)C)cn2)cc1OCC the results were CYP2C19 inh 35, CYP2C19 act 0.6, MRP resist rev -19, CYP2C9 inhib 57*, MRP1 act -4 and CYP2C9 activ 0.4.
Screening O=C(Nc1ccccc1)N(CCN1CCOCC1)Cc1ccccc1F returned CYP2C19 inh 56*, CYP2C19 act 0.4, MRP resist rev 2, CYP2C9 inhib 89*, MRP1 act -1 and CYP2C9 activ 0.1.
`CCc1[nH]nc2c1C(C(C)C)C(C#N)=C(N)O2` (stereo unspecified) gave CYP2C19 inh 75*, CYP2C19 act 0.3, MRP resist rev 1, CYP2C9 inhib 32, MRP1 act -4 and CYP2C9 activ 0.7.
`COc1ccc(N2C(=O)CSC2c2ccc3c(c2)OCO3)c(OC)c1` (stereo unspecified) gave CYP2C19 inh 84*, CYP2C19 act 0.2, CYP2C9 inhib 10, MRP1 act -4 and CYP2C9 activ 0.9.
`COc1ccccc1N(CC(=O)Nc1ccc(F)c(F)c1)S(C)(=O)=O` gave CYP2C19 inh 88*, CYP2C19 act 0.1, MRP resist rev -3, CYP2C9 inhib 66*, MRP1 act 0 and CYP2C9 activ 0.3.
Screening COc1ccc(F)cc1S(=O)(=O)N1CCC(C(N)=O)CC1 returned CYP2C19 inh 11, CYP2C19 act 0.9, MRP resist rev 8, CYP2C9 inhib -143, MRP1 act -1 and CYP2C9 activ 2.4*.
`CC(=O)Nc1ccc(NC(=O)COC(=O)Cc2c[nH]c3ccccc23)cc1` gave MRP1 act -4.
O=C(CCN1C(=O)/C(=C\c2ccccc2)SC1=S)NNC(=O)c1cccnc1 was read as MRP1 act 8.8*.

High-throughput results deposited in PubChem BioAssay by several laboratories.
